Some test systems named below: EKVX NSCLC; SN12C renal; UO-31 renal; TK-10 renal; ACHN renal; CAKI-1 renal; A498 renal; CCRF-CEM leukemia; MOLT-4 leukemia; SR leukemia; RPMI-8226 leukemia; OVCAR-8 ovarian; OVCAR-5 ovarian; OVCAR-4 ovarian; IGROV1 ovarian; OVCAR-3 ovarian; HS 578T breast; T-47D breast; SK-OV-3 ovarian; NCI/ADR-RES ovarian.
Test in all cases: NCI-60 one-dose screen, 48 h (100 = growth as untreated, 0 = no growth, -100 = all killed)
Holding throughout (conditions): 10 µM unless noted

Molecules are shown by their SMILES. This is part of a sample that, as a whole, favours compounds with a hit. Of some 83,000 tested, about 20% had one in any assay.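 48-hour exposure, single concentration, 96-well plates; percent growth endpoint where 0 means no net growth. Active: below 10.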 Unmarked numbers belong to inactive results. Active and inactive are the calls of the source.

Regarding `COc1ccc(Cc2nn(CC(=O)N/N=C/c3ccc(Cl)cc3)c(=O)c3c(C)noc23)cc1`, the growth in the assay with EKVX NSCLC was 88.8%; in the assay with SN12C renal, 66%; in the assay with UO-31 renal, 84.9%; with TK-10 renal, 95.5%; in the assay on ACHN renal it was 72.7%; in the assay with CAKI-1 renal, 80.8%. The growth in the assay on A498 renal is 90.5%; with CCRF-CEM leukemia it was 74.8%; with MOLT-4 leukemia, 89.7%; in the assay on SR leukemia it was 53.9%; in the assay with RPMI-8226 leukemia, 87.4%; with OVCAR-8 ovarian it was 61.9%. For the same molecule, the growth was 97.3% with OVCAR-5 ovarian; 59.2% with OVCAR-4 ovarian; 82.1% in the assay with IGROV1 ovarian; 107% in the assay on OVCAR-3 ovarian; 22.1% in the assay on HS 578T breast; 58.9% in the assay on T-47D breast.

`CS(=O)(=O)Nc1ccc(-c2nn(-c3ccc(S(C)(=O)=O)cc3)cc2/C=C/C(=O)c2ccc(NC(=O)CO[N+](=O)[O-])cc2)cc1`: the growth in the assay with EKVX NSCLC is 103%; in the assay on SN12C renal it was 109%; in the assay with UO-31 renal it was 93.9%; in the assay on TK-10 renal it was 112%; in the assay with ACHN renal, 96.1%; with CAKI-1 renal it was 97.7%. The growth in the assay with A498 renal is 110%; in the assay with CCRF-CEM leukemia it was 111%; in the assay with MOLT-4 leukemia it was 107%; in the assay on SR leukemia it was 92.1%; in the assay on RPMI-8226 leukemia, 111%; with OVCAR-8 ovarian, 101%. In addition, the growth with OVCAR-5 ovarian is 103%; with OVCAR-4 ovarian, 106%; in the assay with SK-OV-3 ovarian, 99.7%; with IGROV1 ovarian, 105%; in the assay on OVCAR-3 ovarian, 116%; in the assay on HS 578T breast, 122%. Further, the growth in the assay with NCI/ADR-RES ovarian was 97.3%; in the assay on T-47D breast, 102%.

Turning to `Cc1ccccc1NC(=O)/C=C/c1ccc(OCCOc2ccc3c(C)cc(=O)oc3c2)cc1`, the growth with EKVX NSCLC was 107%; in the assay on SN12C renal, 91.5%; in the assay on UO-31 renal, 99.6%; in the assay on TK-10 renal, 132%; in the assay with ACHN renal it was 89.4%; with CAKI-1 renal it was 95.1%. Also, the growth with A498 renal is 81.3%; with CCRF-CEM leukemia, 95.7%; in the assay with MOLT-4 leukemia it was 93.2%; with SR leukemia, 61.3%; in the assay on RPMI-8226 leukemia, 94%; with OVCAR-8 ovarian, 64.9%. The growth with OVCAR-5 ovarian is 103%; in the assay with OVCAR-4 ovarian it was 75.5%; with SK-OV-3 ovarian it was 77.6%; in the assay on IGROV1 ovarian, 103%; in the assay on HS 578T breast it was 61.2%; in the assay on NCI/ADR-RES ovarian, 84.6%. The growth in the assay on T-47D breast is 84.1%.

For the molecule `Cc1nc2cnc(N)c(C#Cc3cncc(C(=O)Nc4ccc(Cl)c(C(F)(F)F)c4)c3)c2nc1C`, the growth in the assay on EKVX NSCLC was 82.4%; with SN12C renal, 36.3%; in the assay on UO-31 renal it was 19.9%; in the assay with TK-10 renal, 67.7%; in the assay with ACHN renal, 30.3%; with CAKI-1 renal, 18.8%. Further, the growth with A498 renal was 55.4%; with CCRF-CEM leukemia it was 23.2%; in the assay on MOLT-4 leukemia it was 35.6%; in the assay with SR leukemia, -18.8% (active); in the assay with RPMI-8226 leukemia it was -10.2% (active); with OVCAR-8 ovarian, 69.7%. In addition, the growth with OVCAR-5 ovarian was 54.5%; in the assay with OVCAR-4 ovarian, 65.2%; in the assay with SK-OV-3 ovarian it was 120%; in the assay on IGROV1 ovarian, 16.9%; in the assay with OVCAR-3 ovarian it was 39.3%; in the assay with NCI/ADR-RES ovarian it was 63.9%. Also, the growth with T-47D breast is 109%.

As to `Cc1cc(=O)oc2cc(OCCCOc3ccc(/C=C/C(=O)Nc4ccc(Cl)cc4)cc3)ccc12`, the growth in the assay with EKVX NSCLC was 98.5%; with SN12C renal it was 84.4%; in the assay with UO-31 renal it was 61.5%; in the assay on TK-10 renal, 118%; in the assay with ACHN renal, 45.3%; in the assay on CAKI-1 renal, 59.6%. The growth in the assay on A498 renal was 57.7%; in the assay on CCRF-CEM leukemia, 68.2%; in the assay on MOLT-4 leukemia, 87.3%; in the assay on SR leukemia, 37.7%; in the assay with RPMI-8226 leukemia it was 70.7%; in the assay with OVCAR-8 ovarian it was 67.1%. Moreover, the growth in the assay with OVCAR-5 ovarian was 84%; with OVCAR-4 ovarian it was 12.6%; in the assay with SK-OV-3 ovarian it was 90.4%; in the assay with IGROV1 ovarian, 73.2%; with HS 578T breast, 46.2%; in the assay on NCI/ADR-RES ovarian, 56.6%. In addition, in the assay with T-47D breast, the growth was 47.2%.

As to `O=C1C2=C(C(=O)c3c(O)cccc31)C(c1ccco1)c1sc(=O)[nH]c1S2` (stereo not drawn), the growth in the assay on EKVX NSCLC is 83.4%; with SN12C renal it was -73.6% (active); in the assay with UO-31 renal, 25.1%; in the assay with TK-10 renal it was 146%; in the assay on ACHN renal it was 39.6%; in the assay with CAKI-1 renal, 70.4%. Moreover, the growth in the assay on A498 renal was 17.1%; in the assay with CCRF-CEM leukemia, 13%; in the assay with MOLT-4 leukemia, 0.849% (active); in the assay with SR leukemia, 15.8%; in the assay with RPMI-8226 leukemia, 18.7%; in the assay with OVCAR-8 ovarian, 2.5% (active). Further, the growth in the assay on OVCAR-5 ovarian was 11.7%; with OVCAR-4 ovarian it was 24.3%; with SK-OV-3 ovarian, 115%; with IGROV1 ovarian it was 28.1%; in the assay with HS 578T breast, -10.4% (active); with NCI/ADR-RES ovarian it was 9.22% (active). The growth with T-47D breast is 23.6%.

With `Nc1cc(-c2c[nH]c3ccc(F)cc23)nc2cc(-c3c[nH]c4ccc(F)cc34)nn12`, the growth in the assay with EKVX NSCLC was 78.2%; in the assay with SN12C renal it was 99%; in the assay with UO-31 renal, 75.8%; in the assay with TK-10 renal, 118%; with ACHN renal it was 66.3%; in the assay on CAKI-1 renal, 77.8%. Further, the growth with A498 renal is 67.8%; in the assay with CCRF-CEM leukemia it was 7.99% (active); with MOLT-4 leukemia, 39%; with SR leukemia, -22.1% (active); with RPMI-8226 leukemia, 30.7%; in the assay on OVCAR-8 ovarian, 89.8%. The growth was 115% in the assay on OVCAR-5 ovarian; 96.1% in the assay with OVCAR-4 ovarian; 135% with SK-OV-3 ovarian; 94.8% in the assay with IGROV1 ovarian; 94.4% in the assay with OVCAR-3 ovarian; 93% in the assay on NCI/ADR-RES ovarian. In addition, in the assay with T-47D breast, the growth was 81.7%.

Values taken from PubChem BioAssay (NCI).
